Experimental data reported in the supplement of paper PMC4466140.

The binders below were run against AgAbp1 (assay: SPOT peptide array binding signal intensity (averaged, normalized) (arbitrary units (background-subtracted, floor 0; scale differs between SH3 domains)); higher = stronger binding of the SH3 domain to the peptide).
Description: (§1)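 GST-tagged SH3 domains from S. cerevisiae (Sc), A. gossypii (Ag), C. albicans (Ca) and S. pombe (Sp) were incubated at 10 ug/ml overnight at 4 C on cellulose SPOT membranes carrying 292 synthetic 15-mer peptides mined from the S. cerevisiae proteome (cysteines replaced by serines). Binding was detected with anti-GST antibody, HRP secondary and chemiluminescence, quantified with Genespotter, and reported as normalized spot intensities averaged over biological replicates.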

| Binder | SPOT peptide array binding signal intensity |
| --- | --- |
| NHSRSLFSLPGNQQS | 31 |

What follows are binders tested against AgBbc1 in the same assay as above.
Description: as §1

| Binder | SPOT peptide array binding signal intensity |
| --- | --- |
| NHSRSLFSLPGNQQS | 21.5 |

These binders were tested against AgBem1-D1 in the same assay as above.
Description: as §1

| Binder | SPOT peptide array binding signal intensity |
| --- | --- |
| NHSRSLFSLPGNQQS | 96.5 |

What follows are binders tested against AgBzz1-D1 in the same assay as above.
Description: as §1

| Binder | SPOT peptide array binding signal intensity |
| --- | --- |
| NHSRSLFSLPGNQQS | 38 |

Each binder was assayed against AgBzz1-D2 in the same assay as above.
Description: as §1

| Binder | SPOT peptide array binding signal intensity |
| --- | --- |
| NHSRSLFSLPGNQQS | 20.5 |

What follows are binders tested against AgCyk3 in the same assay as above.
Description: as §1

| Binder | SPOT peptide array binding signal intensity |
| --- | --- |
| NHSRSLFSLPGNQQS | 1 |

The binders below were run against AgFus1 in the same assay as above.
Description: as §1

| Binder | SPOT peptide array binding signal intensity |
| --- | --- |
| NHSRSLFSLPGNQQS | 786 |

What follows are binders tested against AgHof1 in the same assay as above.
Description: as §1

| Binder | SPOT peptide array binding signal intensity |
| --- | --- |
| NHSRSLFSLPGNQQS | 58.8 |

The binders below were run against AgHse1 in the same assay as above.
Description: as §1

| Binder | SPOT peptide array binding signal intensity |
| --- | --- |
| NHSRSLFSLPGNQQS | 2350 |

These binders were tested against AgLsb1 in the same assay as above.
Description: as §1

| Binder | SPOT peptide array binding signal intensity |
| --- | --- |
| NHSRSLFSLPGNQQS | 246 |

The binders below were run against AgLsb4 in the same assay as above.
Description: as §1

| Binder | SPOT peptide array binding signal intensity |
| --- | --- |
| NHSRSLFSLPGNQQS | 45 |

The binders below were run against AgMyo5 in the same assay as above.
Description: as §1

| Binder | SPOT peptide array binding signal intensity |
| --- | --- |
| NHSRSLFSLPGNQQS | 44.5 |

What follows are binders tested against AgNbp2 in the same assay as above.
Description: as §1

| Binder | SPOT peptide array binding signal intensity |
| --- | --- |
| NHSRSLFSLPGNQQS | 44 |

What follows are binders tested against AgRvs167 in the same assay as above.
Description: as §1

| Binder | SPOT peptide array binding signal intensity |
| --- | --- |
| NHSRSLFSLPGNQQS | 14 |

Each binder was assayed against AgSho1 in the same assay as above.
Description: as §1

| Binder | SPOT peptide array binding signal intensity |
| --- | --- |
| NHSRSLFSLPGNQQS | 64 |

The binders below were run against AgSla1-D1-D2 in the same assay as above.
Description: as §1

| Binder | SPOT peptide array binding signal intensity |
| --- | --- |
| NHSRSLFSLPGNQQS | 58.5 |

The binders below were run against AgSla1-D3 in the same assay as above.
Description: as §1

| Binder | SPOT peptide array binding signal intensity |
| --- | --- |
| NHSRSLFSLPGNQQS | 13.5 |

Each binder was assayed against CaAbp1-D1 in the same assay as above.
Description: as §1

| Binder | SPOT peptide array binding signal intensity |
| --- | --- |
| NHSRSLFSLPGNQQS | 266 |

These binders were tested against CaAbp1-D2 in the same assay as above.
Description: as §1

| Binder | SPOT peptide array binding signal intensity |
| --- | --- |
| NHSRSLFSLPGNQQS | 430 |

Each binder was assayed against CaBbc1 in the same assay as above.
Description: as §1

| Binder | SPOT peptide array binding signal intensity |
| --- | --- |
| NHSRSLFSLPGNQQS | 111 |

What follows are binders tested against CaBem1-D1 in the same assay as above.
Description: as §1

| Binder | SPOT peptide array binding signal intensity |
| --- | --- |
| NHSRSLFSLPGNQQS | 27 |

These binders were tested against CaBzz1-D1 in the same assay as above.
Description: as §1

| Binder | SPOT peptide array binding signal intensity |
| --- | --- |
| NHSRSLFSLPGNQQS | 5.5 |

Each binder was assayed against CaBzz1-D2 in the same assay as above.
Description: as §1

| Binder | SPOT peptide array binding signal intensity |
| --- | --- |
| NHSRSLFSLPGNQQS | 31 |

What follows are binders tested against CaCyk3 in the same assay as above.
Description: as §1

| Binder | SPOT peptide array binding signal intensity |
| --- | --- |
| NHSRSLFSLPGNQQS | 1.5 |

What follows are binders tested against CaFus1 in the same assay as above.
Description: as §1

| Binder | SPOT peptide array binding signal intensity |
| --- | --- |
| NHSRSLFSLPGNQQS | 1930 |

These binders were tested against CaHof1 in the same assay as above.
Description: as §1

| Binder | SPOT peptide array binding signal intensity |
| --- | --- |
| NHSRSLFSLPGNQQS | 0.25 |

Each binder was assayed against CaHse1 in the same assay as above.
Description: as §1

| Binder | SPOT peptide array binding signal intensity |
| --- | --- |
| NHSRSLFSLPGNQQS | 296 |

Each binder was assayed against CaLsb1 in the same assay as above.
Description: as §1

| Binder | SPOT peptide array binding signal intensity |
| --- | --- |
| NHSRSLFSLPGNQQS | 2 |

The binders below were run against CaLsb4 in the same assay as above.
Description: as §1

| Binder | SPOT peptide array binding signal intensity |
| --- | --- |
| NHSRSLFSLPGNQQS | ≤ 0 |

What follows are binders tested against CaMyo5 in the same assay as above.
Description: as §1

| Binder | SPOT peptide array binding signal intensity |
| --- | --- |
| NHSRSLFSLPGNQQS | 85.2 |

These binders were tested against CaNbp2 in the same assay as above.
Description: as §1

| Binder | SPOT peptide array binding signal intensity |
| --- | --- |
| NHSRSLFSLPGNQQS | 358 |

These binders were tested against CaRvs167 in the same assay as above.
Description: as §1

| Binder | SPOT peptide array binding signal intensity |
| --- | --- |
| NHSRSLFSLPGNQQS | 54.7 |

The binders below were run against CaRvs167-3 in the same assay as above.
Description: as §1

| Binder | SPOT peptide array binding signal intensity |
| --- | --- |
| NHSRSLFSLPGNQQS | 70.5 |

These binders were tested against CaSho1 in the same assay as above.
Description: as §1

| Binder | SPOT peptide array binding signal intensity |
| --- | --- |
| NHSRSLFSLPGNQQS | 838 |

The binders below were run against CaSla1-D1-D2 in the same assay as above.
Description: as §1

| Binder | SPOT peptide array binding signal intensity |
| --- | --- |
| NHSRSLFSLPGNQQS | 25.5 |

These binders were tested against CaSla1-D3 in the same assay as above.
Description: as §1

| Binder | SPOT peptide array binding signal intensity |
| --- | --- |
| NHSRSLFSLPGNQQS | 23.8 |

The binders below were run against ScAbp1 in the same assay as above.
Description: as §1

| Binder | SPOT peptide array binding signal intensity |
| --- | --- |
| NHSRSLFSLPGNQQS | 48 |
